{"source": "PubChem BioAssay", "note": "Calls of active or inactive are those of the source. Cut-off read from the data, not from the text of the source: active = inhibition above about 31%; inactive = the rest.", "data": [{"assay": "MRP1 drug-resistance reversers in H69AR cells – cell-based, doxorubicin co-treatment, pilot screen (AID 601)", "conditions": "H69AR cells, CellTiter-Glo, 72 h; compound alone cytotoxicity; at 10 µM", "units": {"viability": "%"}, "values": [{"compound": "CCC(c1nnnn1CCOC)N(Cc1ccc(C)cc1)Cc1cc2cc(OC)ccc2[nH]c1=O", "note": "(stereo not given)", "viability": 72.5}, {"compound": "COc1ccccc1-c1nnc(SCc2ccccn2)n1C", "viability": 80.6}, {"compound": "CCCCOCCCNC(=O)c1ccccc1OCC", "viability": 87.8}, {"compound": "COCCOC(=O)C1=C(C)Nc2ncnn2C1c1ccc(F)cc1", "note": "(stereo not given)", "viability": 85.8}, {"compound": "CCCCOc1ccc(C(=O)Nn2cnnc2)cc1", "viability": 89.5}, {"compound": "O=C(CNS(=O)(=O)c1ccc(Br)s1)N1CCN(c2ncccn2)CC1", "viability": 94.6}, {"compound": "CCN(CC)CCCN(Cc1cc2cc(OC)ccc2[nH]c1=O)C(=O)Nc1ccccc1", "viability": 77.7}, {"compound": "CN(C)CCCn1c(N)c(C#N)c2nc(C#N)c(C#N)nc21", "viability": 90.1}, {"compound": "CCOC(=O)C(C)(C)Sc1nc2c(cnn2-c2ccc(C)cc2)c(=O)[nH]1", "viability": 79.9}, {"compound": "COC(=O)c1ccc(CSc2nnc(-c3ccncc3)o2)o1", "viability": 100}, {"compound": "CC1(C)Cc2nc3oc4c(N(CCO)Cc5ccccc5)ncnc4c3cc2CO1", "viability": 86.2}, {"compound": "CCCCc1n[nH]c2c1C(=O)CC(C)(C)C2", "viability": 96.9}, {"compound": "CCOc1ccc(NC(=O)C2CC(=O)N(C(C)C)C2)cc1", "note": "(stereo not given)", "viability": 99.7}, {"compound": "C=C(C)CSc1nnc(-c2cccc(S(=O)(=O)N(C)C)c2)n1-c1cc(OC)ccc1OC", "viability": 95.9}, {"compound": "N#Cc1c(NC(=O)c2ccc(Br)o2)n(-c2ccccc2)c2nc3ccccc3nc12", "viability": 85.2}, {"compound": "CCCC(=O)Nc1cc(C)c(NC(=O)c2ccccn2)cn1", "viability": 99.4}, {"compound": "CCOC(=O)c1sc2ncn(/N=C/N(C)C)c(=O)c2c1C", "viability": 100}, {"compound": "O=C(c1ccco1)N1CCN(C(=O)c2cc3c(s2)-c2ccccc2OC3)CC1", "viability": 97}, {"compound": "Cn1c(-c2ccccc2)c(CCO)c2ccccc21", "viability": 94.7}, {"compound": "CC(C)(C)OC(=O)N1CCCC1C(=O)N1CCc2ccccc21", "note": "(stereo not given)", "viability": 84.9}, {"compound": "Fc1ccc(C(c2nnnn2Cc2ccco2)N2CCN(C3CCCCC3)CC2)cc1", "note": "(stereo not given)", "viability": 94.1}, {"compound": "Cc1c(C(=O)NCc2cccnc2)oc2ccc(S(=O)(=O)N3CCCCC3)cc12", "viability": 70.5}, {"compound": "COc1ccc(-c2cc(C(=O)NCCc3ccccc3)no2)cc1OC", "viability": 89.9}, {"compound": "O=C(NCc1ccccc1)C1CCN(S(=O)(=O)N2CCCCCC2)CC1", "viability": 96.7}, {"compound": "CC1(C)CC(=O)C(CC2=C(O)CC(C)(C)CC2=O)=C(O)C1", "viability": 102}, {"compound": "Cn1c(=O)c2c(nc(SCC(=O)NCc3ccco3)n2C)n(C)c1=O", "viability": 93.5}, {"compound": "COc1ccc(-c2noc(-c3cc(Cl)ccc3Cl)n2)cc1OC", "viability": 107}, {"compound": "CCn1c(=O)cc(SCC(=O)NCCN2CCN(Cc3ccccc3)CC2)c2ccccc21", "viability": 84.4}, {"compound": "CC(=O)Nc1cccc(NC(=O)c2oc3ccccc3c2C)c1", "viability": 68.9}, {"compound": "CN1CCN(c2oc(COc3ccc(-c4ccccc4)cc3)nc2C#N)CC1", "viability": 78.3}, {"compound": "Clc1ccc2nc(N3CCCCC3)[nH]c2c1", "viability": 91.9}, {"compound": "CN1CCc2nc(SCC(=O)Nc3ccc(F)cc3)c(C#N)cc2C1", "viability": 97}, {"compound": "CCCCC(=O)NCCc1ccc(S(N)(=O)=O)cc1", "viability": 97.1}, {"compound": "Cc1onc(-c2c(Cl)cccc2Cl)c1C(=O)N1CCc2ccccc21", "viability": 61.6}, {"compound": "Cc1ccc(S(=O)(=O)NCCCCC(NC(=O)OC(C)(C)C)C(=O)O)cc1", "note": "(stereo not given) (tested in a mixture with another compound)", "viability": 104}, {"compound": "N#CC1=C(N)SC(N)=C(C#N)C1c1ccc(C(F)(F)F)cc1", "viability": 84.3}, {"compound": "C=Cn1c(C(=O)O)cc(CC)c1-c1ccccc1", "viability": 106}, {"compound": "Cc1nc2cccc(C(=O)NC3CCCCC3)c2o1", "viability": 93.1}, {"compound": "O=C(CCn1nc(-c2ccc(Cl)cc2)ccc1=O)N1CCN(c2ccccn2)CC1", "viability": 91.1}, {"compound": "COc1ccc(-c2nnc(SCC#N)o2)cc1", "viability": 103}]}, {"assay": "yeast transport mutant growth inhibition pilot in 384-well plates, post-Golgi transport modulator project (AID 636)", "conditions": "absorbance 615 nm, about 18 h, stronger effect = higher value", "values": [{"compound": "CCC(c1nnnn1CCOC)N(Cc1ccc(C)cc1)Cc1cc2cc(OC)ccc2[nH]c1=O", "note": "(stereo not given)", "inhibition": "-3.03% (inactive)"}, {"compound": "COc1ccccc1-c1nnc(SCc2ccccn2)n1C", "inhibition": "7.53% (inactive)"}, {"compound": "CCCCOCCCNC(=O)c1ccccc1OCC", "inhibition": "-3.72% (inactive)"}, {"compound": "COCCOC(=O)C1=C(C)Nc2ncnn2C1c1ccc(F)cc1", "note": "(stereo not given)", "inhibition": "-3.6% (inactive)"}, {"compound": "CCCCOc1ccc(C(=O)Nn2cnnc2)cc1", "inhibition": "-5% (inactive)"}, {"compound": "O=C(CNS(=O)(=O)c1ccc(Br)s1)N1CCN(c2ncccn2)CC1", "inhibition": "-4.87% (inactive)"}, {"compound": "CCN(CC)CCCN(Cc1cc2cc(OC)ccc2[nH]c1=O)C(=O)Nc1ccccc1", "inhibition": "-5.73% (inactive)"}, {"compound": "CN(C)CCCn1c(N)c(C#N)c2nc(C#N)c(C#N)nc21", "inhibition": "-1.89% (inactive)"}, {"compound": "CCOC(=O)C(C)(C)Sc1nc2c(cnn2-c2ccc(C)cc2)c(=O)[nH]1", "inhibition": "-1.95% (inactive)"}, {"compound": "COC(=O)c1ccc(CSc2nnc(-c3ccncc3)o2)o1", "inhibition": "-4.8% (inactive)"}, {"compound": "CC1(C)Cc2nc3oc4c(N(CCO)Cc5ccccc5)ncnc4c3cc2CO1", "inhibition": "-1.76% (inactive)"}, {"compound": "CCCCc1n[nH]c2c1C(=O)CC(C)(C)C2", "inhibition": "-3.78% (inactive)"}, {"compound": "CCOc1ccc(NC(=O)C2CC(=O)N(C(C)C)C2)cc1", "note": "(stereo not given)", "inhibition": "-2% (inactive)"}, {"compound": "C=C(C)CSc1nnc(-c2cccc(S(=O)(=O)N(C)C)c2)n1-c1cc(OC)ccc1OC", "inhibition": "-3.55% (inactive)"}, {"compound": "N#Cc1c(NC(=O)c2ccc(Br)o2)n(-c2ccccc2)c2nc3ccccc3nc12", "inhibition": "-5.73% (inactive)"}, {"compound": "CCCC(=O)Nc1cc(C)c(NC(=O)c2ccccn2)cn1", "inhibition": "-5.06% (inactive)"}, {"compound": "CCOC(=O)c1sc2ncn(/N=C/N(C)C)c(=O)c2c1C", "inhibition": "-6.13% (inactive)"}, {"compound": "O=C(c1ccco1)N1CCN(C(=O)c2cc3c(s2)-c2ccccc2OC3)CC1", "inhibition": "0.13% (inactive)"}, {"compound": "Cn1c(-c2ccccc2)c(CCO)c2ccccc21", "inhibition": "-0.79% (inactive)"}, {"compound": "CC(C)(C)OC(=O)N1CCCC1C(=O)N1CCc2ccccc21", "note": "(stereo not given)", "inhibition": "1.17% (inactive)"}, {"compound": "Fc1ccc(C(c2nnnn2Cc2ccco2)N2CCN(C3CCCCC3)CC2)cc1", "note": "(stereo not given)", "inhibition": "2% (inactive)"}, {"compound": "Cc1c(C(=O)NCc2cccnc2)oc2ccc(S(=O)(=O)N3CCCCC3)cc12", "inhibition": "-0.39% (inactive)"}, {"compound": "COc1ccc(-c2cc(C(=O)NCCc3ccccc3)no2)cc1OC", "inhibition": "-4.19% (inactive)"}, {"compound": "O=C(NCc1ccccc1)C1CCN(S(=O)(=O)N2CCCCCC2)CC1", "inhibition": "6.49% (inactive)"}, {"compound": "CC1(C)CC(=O)C(CC2=C(O)CC(C)(C)CC2=O)=C(O)C1", "inhibition": "-3.68% (inactive)"}, {"compound": "Cn1c(=O)c2c(nc(SCC(=O)NCc3ccco3)n2C)n(C)c1=O", "inhibition": "-0.78% (inactive)"}, {"compound": "COc1ccc(-c2noc(-c3cc(Cl)ccc3Cl)n2)cc1OC", "inhibition": "-2.67% (inactive)"}, {"compound": "CCn1c(=O)cc(SCC(=O)NCCN2CCN(Cc3ccccc3)CC2)c2ccccc21", "inhibition": "-4.47% (inactive)"}, {"compound": "CC(=O)Nc1cccc(NC(=O)c2oc3ccccc3c2C)c1", "inhibition": "-4.8% (inactive)"}, {"compound": "CN1CCN(c2oc(COc3ccc(-c4ccccc4)cc3)nc2C#N)CC1", "inhibition": "-5.6% (inactive)"}, {"compound": "Clc1ccc2nc(N3CCCCC3)[nH]c2c1", "inhibition": "-7.84% (inactive)"}, {"compound": "CN1CCc2nc(SCC(=O)Nc3ccc(F)cc3)c(C#N)cc2C1", "inhibition": "-5.33% (inactive)"}, {"compound": "CCCCC(=O)NCCc1ccc(S(N)(=O)=O)cc1", "inhibition": "-2.16% (inactive)"}, {"compound": "Cc1onc(-c2c(Cl)cccc2Cl)c1C(=O)N1CCc2ccccc21", "inhibition": "-0.93% (inactive)"}, {"compound": "Cc1ccc(S(=O)(=O)NCCCCC(NC(=O)OC(C)(C)C)C(=O)O)cc1", "note": "(stereo not given) (tested in a mixture with another compound)", "inhibition": "-3.68% (inactive)"}, {"compound": "N#CC1=C(N)SC(N)=C(C#N)C1c1ccc(C(F)(F)F)cc1", "inhibition": "5.58% (inactive)"}, {"compound": "C=Cn1c(C(=O)O)cc(CC)c1-c1ccccc1", "inhibition": "-4.4% (inactive)"}, {"compound": "Cc1nc2cccc(C(=O)NC3CCCCC3)c2o1", "inhibition": "-3.73% (inactive)"}, {"compound": "O=C(CCn1nc(-c2ccc(Cl)cc2)ccc1=O)N1CCN(c2ccccn2)CC1", "inhibition": "-3.42% (inactive)"}, {"compound": "COc1ccc(-c2nnc(SCC#N)o2)cc1", "inhibition": "-5.47% (inactive)"}]}]}
